Screens as filed in PubChem.
p97 inhibitor – blocks human p97 ATPase activity; P55072; recombinant p97 ATPase, Kinase-Glo ATP luminescence, 3 h; inhibition, % at 8 µM; hit rate 0.42% among 220,000; AID 1481; in the data active means inhibition above about 15%;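 further: 0% = DMSO vehicle and 100% = wells lacking enzyme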
FAS TE block – blocks the thioesterase domain of human fatty acid synthase; P49327; recombinant FAS-TE, OMFH fluorogenic substrate, fluorescence endpoint; inhibition, % at 15 µM; hit rate 0.67% among 360,000; AID 602261;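 active means compounds whose normalised, plate-corrected inhibition of enzyme fluorescence in the single-dose primary screen is 50% or more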;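 further: 0% = DMSO with enzyme and 100% = substrate without enzyme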
SUMO HTRF inh – blocks human SUMOylation mediated by UBC9; HTRF SUMOylation assay, SAE1/SAE2 + UBC9, in vitro; inhibition, % at 35 µM; hit rate 0.36% among 290,000; AID 2006; in the data active means inhibition above about 50%, passing the limit was not always enough
Target sequence (P63279 whole entry, looked up): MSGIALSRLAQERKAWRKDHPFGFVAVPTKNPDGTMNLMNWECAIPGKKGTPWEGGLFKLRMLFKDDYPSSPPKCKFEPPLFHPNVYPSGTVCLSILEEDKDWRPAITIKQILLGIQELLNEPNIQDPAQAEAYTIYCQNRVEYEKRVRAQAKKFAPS
PKD1 inh – blocks activity of human protein kinase D1; hit rate 0.056% among 200,000; Q15139; PKD1 kinase fluorescence polarization assay; AID 797; inhibition, % (concentration not given with the values); in the data active means inhibition above about 50%
Redox H2O2 prof – compounds producing H2O2 with reducing agent – biochemical, NIH compound library profiling, artefact control for MLSCN library redox annotation, primary screen; DTT-dependent redox cycling H2O2, phenol red/HRP absorbance; 100% = 100 µM peroxide control, 0% = buffer; hit rate 0.03% among 200,000; activation, % at 10 µM;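 active means activation of at least 50% relative to the plate's high and low controls in the primary single-dose screen; inactive means activation below 50%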;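 further: compound incubated with DTT at 0.8 mM final as the reducing agent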
Furin inhibitor – human furin inhibition. P09958. purified furin, fluorogenic substrate cleavage. inhibition, % at 20 µM or 30 µM. hit rate 0.061% among 220,000. AID 463115; in the data active means inhibition above about 25%
FAS-TE conf – FAS thioesterase (human) inhibition, confirmation; inhibition, % at 15 µM; hit rate 45% among 2,300; recombinant FAS-TE, OMFH fluorogenic substrate, fluorescence; shares compounds with FAS TE block;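 active means compounds inhibiting the enzyme by at least 50% at 15 µM in any one of the replicates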;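 further: 0% = enzyme with DMSO only and 100% = wells lacking enzyme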
* marks the source's active call; other numbers are inactive results; . = no result given. Hits are enriched below; roughly 1.2% of the tested compounds scored in any of these assays.

SMILES	p97 inhibitor	FAS TE block	SUMO HTRF inh	PKD1 inh	Redox H2O2 prof	Furin inhibitor	FAS-TE conf
CC(C)(C)c1nc2scc(-c3cccs3)c2c(=O)o1	0.9	58.3*	0.1	-7.3	0.7	-17.0	55.7*
O=C(CNC(=O)OCc1ccccc1)OC(c1ccccc1)c1ccccc1	.	17.1	.	.	.	.	.
COc1cc2c(cc1OC)C(COc1ccc3c(C)cc(=O)oc3c1)N(C(=O)c1ccco1)CC2 (configuration not stated)	3.6	17.7	12.0	-7.2	2.3	-17.9	.
Cn1nc(C2CC2)cc1NC(=O)C1(C)CCN1C(=O)CC(c1ccccc1)c1ccccc1 (configuration not stated)	.	3.4	.	.	.	.	.
COCCn1c(=NC(=O)c2ccc(S(=O)(=O)N3CCCc4ccccc43)cc2)sc2cc(S(C)(=O)=O)ccc21	1.9	83.5*	-5.7	0.9	0.3	-22.4	32.0*
O=C(O)c1ccc(N/N=C/c2ccc(-c3cc(Cl)ccc3Cl)o2)cc1	-2.4	80.6*	16.9	.	.	-7.6	84.5*
COc1ccc2c(c1)c(CC(=O)Nc1cccc(S(N)(=O)=O)c1)c(C)n2C(=O)c1ccc(Cl)cc1	9.8	26.3	9.4	.	.	-27.2	.
COc1cc(/C=C/C(=O)OCC(=O)NCC2CCCO2)ccc1OCC#N (configuration not stated)	-8.1	-12.0	6.3	-7.8	0.0	-7.2	.
CCOc1cc(/C=N\Nc2nc(Nc3ccccc3)nc(N3CCOCC3)n2)ccc1OC(=O)c1ccco1	0.6	72.1*	-19.0	29.1	1.9	-5.7	16.6
COc1ccc(CN2CCN(Cc3ccc(CO)o3)CC2CCO)cc1C (configuration not stated)	.	-0.5	-4.5	.	.	.	.
C#CCN(C[C@H]1[C@H](OC(=O)NCc2ccccc2F)[C@H](OC(=O)NCc2ccccc2F)C[C@@H](C(=O)OC)[C@H]1C(=O)OC)S(=O)(=O)c1ccc(C)cc1	.	19.8	.	.	.	.	.
O=C(c1cc(COc2cccc(C(F)(F)F)c2)on1)N1CCC(c2ccccc2)CC1	.	31.0	-16.2	.	.	.	.
O=C(/C=C/c1ccc(Cl)cc1)N1CCN(c2ccc([N+](=O)[O-])c(N3CCOCC3)c2)CC1	-1.6	34.7	2.8	-5.7	1.9	-9.7	.
CCOc1ccccc1Nc1nnc(SC(C)C(=O)Nc2nc(-c3ccccc3)cs2)s1 (configuration not stated)	3.1	75.6*	-5.0	1.0	-0.1	-21.0	17.9
CCc1nnc(SCC(=O)Nc2ccc3ccccc3c2)n1N	.	-3.0	.	.	.	.	.
O=C(COc1ccc(Cl)cc1Cl)NC(=S)Nc1ccccc1C(=O)O	-9.3	.	15.7	-7.5	-0.8	-19.4	.
O=C1c2ccccc2C(=O)N1OS(=O)(=O)c1ccc(F)cc1	.	70.7*	8.4	.	.	.	50.4*
C[C@@H]1CCCCO[C@H](CN(C)S(=O)(=O)c2cccs2)[C@@H](C)CN([C@H](C)CO)C(=O)c2cc(NC(=O)Nc3ccc4c(c3)OCO4)ccc2O1	.	59.8*	.	.	.	.	11.3
COC(=O)c1ccc2c(=O)n(Cc3ccco3)c(SCC(=O)Nc3ccc(C)c(Cl)c3)nc2c1	-4.8	-11.6	47.4	-11.9	-0.4	-10.0	.
COc1ccc2nc(SCC(=O)N(C)C3CCCCC3)[nH]c2c1	.	-0.8	.	.	.	.	.
CC(C)(C)C(=O)Nc1ccc(C(=O)CN2C(=O)NC3(CCOc4ccccc43)C2=O)cc1 (configuration not stated)	.	-2.8	.	.	.	.	.
FCCCOc1ccc(-c2ccnc(-c3ccccc3)n2)cc1	-1.3	53.9*	-41.7	6.0	2.0	-29.6	44.1
Cc1ccc(OCC(=O)NCc2cccs2)cc1	-3.7	-6.2	17.1	-9.2	0.1	-8.0	.
CC(=O)OCc1ccc(C2=CC(=O)CC(C)(C)C2=O)cc1	.	-4.5	.	.	.	.	.
Cc1ccc(S(=O)(=O)N2C[C@H]3C(=O)C[C@@H]4C(=O)N(c5ccccc5)C(=O)[C@@H]4[C@@H]3C[C@H]2c2cccs2)cc1	.	70.0*	.	.	.	.	45.9
SMILES	p97 inhibitor	FAS TE block	SUMO HTRF inh	PKD1 inh	Redox H2O2 prof	Furin inhibitor	FAS-TE conf
CCc1ccc(S(=O)(=O)Nc2ccc(O)c3ccccc23)cc1	.	3.6	57.7	.	.	.	.
O=C(CC1C[C@H](C(=O)N2CCCCC2)[C@@]2(CCc3ccccc3)c3[nH]c4ccccc4c3CCN2C1=O)NCc1cccc(C(F)(F)F)c1 (some centres not stated)	.	53.9*	.	.	.	.	29.2
COc1ccc(-c2coc3c(C(=O)N4CCN(C)CC4)cccc23)c(C)c1	.	-0.5	.	.	.	.	.
O=C(c1cc(-c2cccs2)nc2ccccc12)N1CCN(c2ccccc2)CC1	-4.3	50.5*	-5.9	-1.3	-2.1	-1.5	21.5
NC(=O)c1ncn([C@@H]2O[C@H](CNS(=O)(=O)c3cc4ccccc4s3)[C@@H](O)[C@H]2O)n1	.	-8.5	.	.	.	.	.
O=C1C=C(c2ccc(Cl)c(C(F)(F)F)c2)C[C@@H](c2ccc(F)cc2)C1	.	53.2*	.	.	.	.	32.5
O=C1CC(/C=C/c2ccccc2)(C(=O)NC2CCCC2)N1c1ccc(S(=O)(=O)N2CCCC2)cc1 (configuration not stated)	2.0	74.7*	-15.4	6.6	-0.2	-17.4	8.7
CC(C)C(=O)N1CCC2(CC1)Oc1ccc(Cl)cc1C(=O)C21CC(c2ccc(Cl)cc2)=NO1 (configuration not stated)	.	50.1*	-20.1	.	.	-24.6	8.3
CC1(C)N=C(c2ccccc2)C(c2ccccc2)=N1	.	-2.0	.	.	.	.	.
O=C(CSc1ccc([N+](=O)[O-])cc1)NCC1CCCCC1	-0.5	55.2*	0.9	-0.1	-1.4	-18.2	61.9*
Cc1ccc(S(=O)(=O)ON2C(=O)c3ccccc3C2=O)c(C)c1	3.2	75.3*	-18.1	-4.7	0.3	-10.7	93.5*
COc1cc(/C=N/Nc2nc(C)cc(C)n2)ccc1OC(=O)c1ccco1	5.9	-2.3	0.7	-9.0	0.7	-9.2	.
O=c1c(S(=O)(=O)c2ccc(Cl)cc2)cn(Cc2cccc(F)c2)c2ccc(F)cc12	3.9	69.7*	-12.4	0.2	0.6	-19.1	31.9
CCOC(=O)C1CCN(C(=O)c2ccc3c(Cl)c4c(nc3c2)CCCC4)CC1	.	42.8	-4.4	.	.	.	.
CC(Cc1ccccc1)N1CCCC1=O (configuration not stated)	.	-1.9	.	.	.	.	.
CCOc1ccc(C(=O)NCC(=O)NNC(=O)c2ccco2)cc1OCC	.	-4.3	.	.	.	.	.
CCOC1=C2CN(S(=O)(=O)c3ccc(C)cc3)[C@@H](c3cccs3)C[C@H]2[C@H]2C(=O)N(c3ccccc3)C(=O)[C@H]2C1	.	77.5*	.	.	.	.	21.6
O=C(CN(C(=O)c1ccc(Cl)cc1)C1CCCCC1)Nc1ccc(Cl)c([N+](=O)[O-])c1	-0.5	75.5*	-14.4	7.3	-0.6	-6.2	12.1
O=C(OCc1csc(Nc2ccccc2)n1)c1ccc(Cl)cc1	-5.1	51.7*	-22.0	-5.0	0.8	-12.2	14.0
C[C@@]12C(=O)Nc3ccc(F)cc3C(=O)N1[C@H]1c3ccccc3OC[C@@H]1[C@@H]2c1ccccc1	.	9.3	.	.	.	.	.
O=C1CN(C(=O)c2cc([N+](=O)[O-])ccc2Cl)C(c2ccccc2)c2cc(F)ccc2N1 (configuration not stated)	8.2	85.5*	-6.0	-0.6	0.2	-12.2	88.2*
CCN(CC)S(=O)(=O)c1ccc(N2CC(C(=O)Nc3cccc(C(=O)NC4CC4)c3)CC2=O)cc1 (configuration not stated)	.	-6.9	.	.	.	.	.
NC(=O)c1ccccc1N/C=C/C(=O)c1cccs1	-8.3	-4.2	8.5	-14.4	-0.5	-22.4	.
